# Laboratory results published in PubChem BioAssay.
# “And” between values parts separate entries of the source, which are not always exact repeats. Equal entries are not always repeated. Results filed as inconclusive are left out. The source made the active and inactive calls. Unless noted, no stated cut-off is given here; in the data, active means inhibition above about 80%; inactive means the rest.
# Legend:
# [1] = JHH-DIPG-1 glioma cell viability, MIPE5.0 library, CellTiter-Glo luminescence, qHTS (AID 1347067; cut-off not given, nearly all actives have AC50 up to about 26 µM;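 further: cells exposed to compound for 48 hours before readout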); settings: JHH-DIPG-1 glioma viability, CellTiter-Glo ATP luminescence
# [2] = growth inhibition of DIPG cells – cell-based, MIPE5.0 library, qHTS (AID 1347068; cut-off not given, nearly all actives have IC50 up to about 30 µM); settings: SU-DIPG-XXV viability
# [3] = viability loss with induced miR-34 in A549 – imaging, A549 dox-inducible miR-34, nuclei and caspase counts, primary screen (AID 1347080;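 active means compounds whose cell count with miR-34 switched on is under 0.7 times the count with it off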); settings: A549 miR-34 inducible, Hoechst nuclei count, 48 h
# [4] = MELAS cybrid and Rieske KO viability enhancers – cell-based, MELAS cybrids, Rieske KO mouse fibroblasts, CellTiter-Glo, primary screen (AID 1508586;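 active means mean z-score across replicates of 1.96 or higher in either the MELAS or the Rieske mutant cell line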;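 further: z relative to plate mean and SD of compound and empty wells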); settings: low glucose
# [5] = growth inhibition, single agent or in combination, cell-based, chromothripsis tumors, cisplatin or BGB combos (AID 1671449); settings: LFS_MB_P medulloblastoma cells;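 further: cells exposed for 96 hours; 0% = vehicle DMSO and 100% = killing by high DMSO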
# [6] = growth inhibition, single agent and combos, cell-based, chromothripsis tumors, cisplatin or BGB combos (AID 1671450); settings: HDN33 neuroblastoma cells, stronger effect = higher value;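 further: cells exposed to compound for four days; 0% = vehicle DMSO and 100% = cell killing by high DMSO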
# [7] = growth inhibition, single agents and combos, ICB984, cell-based, cisplatin or BGB combos, synergistic combos for chromothripsis tumors (AID 1671451; call rule not given here;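 further: cells exposed for 96 hours before readout; 0% = vehicle DMSO and 100% = killing by high DMSO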); settings: ICB984 medulloblastoma cells, drug combinations, stronger effect = higher value
# [8] = growth inhibition, single agents and combos, LFS_MB_1R, cell-based, cisplatin or BGB combos, synergistic combos for chromothripsis tumors (AID 1671452); settings: LFS_MB_1R medulloblastoma cells, stronger effect = higher value;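 further: cells exposed for 96 hours before readout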
# [9] = growth inhibition, single agents and combos, HTB85, cell-based, BGB or cisplatin IC20 combos, synergistic combos for chromothripsis tumors (AID 1671453); settings: HTB85 osteosarcoma cells, drug combinations, stronger effect = higher value;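 further: cells exposed for 96 hours before readout; 0% = vehicle DMSO and 100% = high DMSO killing control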
# [10] = growth inhibition, single agents and combos, CRL2098, cell-based, BGB or cisplatin IC20 combos, synergistic combos for chromothripsis tumors (AID 1671454); settings: CRL2098 osteosarcoma cells, drug combinations, stronger effect = higher value;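 further: cells exposed for 96 h before readout; 0% = vehicle DMSO and 100% = killing by high DMSO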
# [11] = growth inhibition, single agents and combos, HD-MB03, cell-based, BGB or cisplatin IC20 combos, synergistic combos for chromothripsis tumors (AID 1671455; in the data active means inhibition above about 83%;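 further: 0% = vehicle DMSO and 100% = high DMSO as cytotoxic control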); settings: HD-MB03 medulloblastoma cells, stronger effect = higher value
# [12] = growth inhibition, single agents and combos, UWB1.289, cell-based, BGB or cisplatin combos, synergistic combos for chromothripsis tumors (AID 1671456); settings: UWB1.289 ovarian carcinoma cells, stronger effect = higher value;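 further: cells exposed to compound for four days; 0% = vehicle DMSO and 100% = killing by high DMSO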
# [13] = growth inhibition, single agents and combos, LFS_MB_2R, cell-based, cisplatin combos, synergistic combos for chromothripsis tumors (AID 1671457); settings: LFS_MB_2R medulloblastoma cells, stronger effect = higher value;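 further: cells exposed to compound for four days before readout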
# [14] = growth inhibition, MDA-MB-436, cell-based, BGB or cisplatin combos, synergistic combos for chromothripsis tumors (AID 1671458; call rule not given here;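 further: cells exposed for 96 hours; 0% = vehicle DMSO and 100% = killing by high DMSO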); settings: MDA-MB-436 breast carcinoma growth inhibition, drug combinations, stronger effect = higher value
# [15] = UWB1.289_BRCA1 ovarian cancer growth, cell-based, BGB or cisplatin combinations (AID 1671459); settings: UWB1.289 BRCA1 ovarian carcinoma, drug combinations, stronger effect = higher value
# [16] = drug combination toxicity in non-malignant astrocytes – cell-based, BGB or cisplatin IC20 combos, cytotoxicity control for chromothriptic childhood tumor combination screen (AID 1671460); settings: Human astrocytes, viability inhibition, drug combinations, at 0.5 µM, stronger effect = higher value;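 further: cells exposed to compounds for 96 hours before viability readout; 0% = vehicle and 100% = killing control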
# [17] = BT084 cell growth, single and combined drugs, ICGC_MB145, cisplatin and BGB IC40 combos (AID 1671461); settings: BT084 medulloblastoma cells, drug combinations, stronger effect = higher value;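 further: cells exposed to drugs for 96 hours; 0% = vehicle DMSO and 100% = high DMSO full killing control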
# [18] = RCMB18 cell growth, single agent and combined, cisplatin and BGB IC40 combos (AID 1671462); settings: RCMB18 medulloblastoma cells, stronger effect = higher value;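 further: cells exposed to compound for four days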
# [19] = CRL1545 cell growth, single agent and combined, cisplatin and BGB IC20 combos (AID 1671464); settings: CRL1545 osteosarcoma cells, stronger effect = higher value;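 further: cells exposed to compound for 96 hours before readout; 0% = vehicle DMSO and 100% = high DMSO killing control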
# [20] = measured here: combination with BGB IC40, at 0.05 µM
# [21] = measured here: with BGB IC20 combination, at 0.5 µM
# [22] = measured here: with cisplatin IC20 combination, at 0.5 µM
# [23] = measured here: combination with cisplatin, at 0.5 µM
# [24] = measured here: combination with cisplatin, at 5 µM
smiles,measurement,setting,value
Nc1nc(F)nc2c1ncn2C1OC(COP(=O)(O)O)C(O)C1O (stereo unspecified),outcome,[1],inactive
same,outcome,[2],inactive
same,fold change,"[3]; stronger effect = lower value, cell number ratio, induced over uninduced",0.831 (inactive)
same,fold change,[3]; measured here: relative caspase fold change +Dox/-Dox,1.44
same,cell count,"[3]; measured here: total cells with miR-34 induction, stronger effect = lower value",1120
same,cell count,[3]; measured here: total cells without miR-34 induction,1350
same,z-score,"[4]; MELAS cybrid survival, CellTiter-Glo 48 h, stronger effect = higher value",1.34 (inactive)
same,z-score,"[4]; Rieske KO mouse fibroblast survival, CellTiter-Glo 72 h",0.326
same,inhibition,"[5]; at 0.5 µM, stronger effect = higher value",-6.1% (inactive) and -16% (inactive)
same,inhibition,"[5]; measured here: combination with BGB IC20, at 0.005 µM",-22.8% and 0.183%
same,inhibition,"[5]; measured here: combination with BGB IC40, at 0.005 µM",-34.6% and 88.8%
same,inhibition,[5]; [20],-38.1% and -2.46%
same,inhibition,"[5]; measured here: combination with cisplatin, at 0.5 µM, stronger effect = higher value",-18.5% and -25%
same,inhibition,"[5]; measured here: combination with cisplatin, at 5 µM, stronger effect = higher value",-36% and -9.03%
same,inhibition,"[6]; BGB combo, at 5 µM",8.47% and 22.7%
same,inhibition,[6]; at 0.5 µM,-18.9% (inactive) and 5.11% (inactive)
same,inhibition,"[6]; cisplatin combo, at 5 µM",34% and 24.2%
same,inhibition,[6]; [21],-23% and -1.08%
same,inhibition,[6]; [22],-13.9% and 12.9%
same,inhibition,"[6]; single agent, at 5 µM",32.2% and 15.4%
same,inhibition,"[7]; BGB IC20 combo, at 0.005 µM",-19.2% and -1.57%
same,inhibition,"[7]; BGB IC40 combo, at 0.005 µM",-13.6% and -18.3%
same,inhibition,"[7]; BGB IC40 combo, at 0.05 µM",-31.2% and -1.01%
same,inhibition,[7]; at 0.5 µM,-29.2% (inactive) and -28.4% (inactive)
same,inhibition,"[7]; cisplatin combo, at 0.05 µM",-35.9% and -6.12%
same,inhibition,"[7]; cisplatin combo, at 0.5 µM",-20.9% and -39.7%
same,inhibition,"[7]; cisplatin combo, at 5 µM",-37.1% and 11.4%
same,inhibition,"[7]; measured here: 5 uM single agent, at 5 µM",0.546% and -0.896%
same,inhibition,[8]; at 0.5 µM,-6.95% (inactive) and -19.6% (inactive)
same,inhibition,[8]; [20],-26.6% and -4.09%
same,inhibition,[8]; [23],-0.649% and -47.1%
same,inhibition,[8]; [24],-27.4% and 0.798%
same,inhibition,[9]; at 0.5 µM,-3.37% (inactive) and -4.43% (inactive)
same,inhibition,"[9]; measured here: with BGB IC20, at 0.5 µM",-4.86% and 13.2%
same,inhibition,"[9]; measured here: with BGB IC20, at 5 µM",45.3% and 42.7%
same,inhibition,"[9]; measured here: with cisplatin IC20, at 0.5 µM",-6.04% and -18.8%
same,inhibition,"[9]; measured here: with cisplatin IC20, at 5 µM",12.2% and 45.7%
same,inhibition,"[9]; single agent, at 5 µM",36% and 50.6%
same,inhibition,[10]; at 0.5 µM,89.7% (active) and 91.2% (active)
same,inhibition,"[10]; measured here: combination with BGB at IC20, at 0.5 µM",89.6% and 91.3%
same,inhibition,"[10]; measured here: combination with cisplatin at IC20, at 0.5 µM",88.8% and 92.6%
same,inhibition,[11]; at 0.5 µM,-9.66% (inactive) and -9.92% (inactive)
same,inhibition,"[11]; measured here: combo with BGB at IC20, at 0.5 µM",-18.1% and -5.96%
same,inhibition,"[11]; measured here: combo with cisplatin at IC20, at 0.5 µM",-7.22% and -17%
same,inhibition,[12]; at 0.5 µM,0.55% (inactive) and 0.43% (inactive)
same,inhibition,"[12]; measured here: inhibition with BGB combination, at 0.05 µM",-14.7% and -18.8%
same,inhibition,"[12]; measured here: inhibition with cisplatin combination, at 0.05 µM",7.04% and -2.8%
same,inhibition,[13]; at 0.5 µM,-15.7% (inactive) and -21.8% (inactive)
same,inhibition,[13]; [23],-20.2% and -35.8%
same,inhibition,[13]; [24],-11.6% and -19.4%
same,inhibition,[14]; at 0.5 µM,-9.15% (inactive) and -15.9% (inactive)
same,inhibition,"[14]; measured here: BGB combination, at 0.5 µM",-8.11% and -21.9%
same,inhibition,"[14]; measured here: BGB combination, at 5 µM",-2.69% and -3.01%
same,inhibition,"[14]; measured here: cisplatin combination, at 0.5 µM",-21.1% and -19.1%
same,inhibition,"[14]; measured here: cisplatin combination, at 5 µM",-5.75% and -5.25%
same,inhibition,"[15]; BGB combination, concentration series, at 5 µM",11.6% and 15.8%
same,inhibition,[15]; at 0.5 µM,-0.02% (inactive) and -0.87% (inactive)
same,inhibition,"[15]; cisplatin combination, concentration series, at 5 µM",11.9% and 23.4%
same,inhibition,[16],1.35% (inactive) and 3.3% (inactive)
same,inhibition,[16]; measured here: combo with BGB IC20,-1.03% and 7.99%
same,inhibition,[16]; measured here: combo with cisplatin IC20,-5.99% and 1.9%
same,inhibition,[17]; at 0.5 µM,-11.5% (inactive) and -3.83% (inactive)
same,inhibition,"[17]; cisplatin combination, at 0.5 µM",-36% and -5.18%
same,inhibition,"[17]; cisplatin combination, at 5 µM",4.67% and -96.3%
same,inhibition,"[17]; measured here: BGB IC40 combination 0.05 uM, at 0.05 µM",-40.8% and -7.89%
same,inhibition,"[17]; single agent, at 5 µM",-1.22% and 8.96%
same,inhibition,[18]; at 0.5 µM,-12.8% (inactive) and -10.2% (inactive)
same,inhibition,"[18]; cisplatin combo, at 5 µM",18.6% and -15.8%
same,inhibition,"[18]; measured here: BGB IC40 combination, at 0.05 µM",-56.2% and -25.6%
same,inhibition,[18]; [23],24.5% and -1.4%
same,inhibition,"[18]; single agent, at 5 µM",-15.5% and 3.22%
same,inhibition,[19]; at 0.5 µM,-20.4% (inactive) and 8.11% (inactive)
same,inhibition,[19]; [21],-8.22% and 10.3%
same,inhibition,[19]; [22],-28.6% and 5.54%
same,inhibition,"[19]; single agent, at 0.05 µM",18.9% and -12.8%
same,inhibition,"[19]; single agent, at 5 µM",-12.4% and -14.9%
